# According to PubChem BioAssay (NCATS):
# Inconclusive results are not listed. Where a call stands in place of a potency, no number is given. A number with no mark means an inactive call. Calls of active or inactive are those of the source. Calls come from the whole dose curve; as a rule, active = well fitted inhibition curve with a large enough effect; inconclusive = small, poorly fitted or top-dose-only effect; inactive = flat fitted curve, though single readings scatter.
# System: astro (control astrocytes)
# Experiment: Drug repurposing screens with cells derived from glioblastoma tumor samples (AID 1345199); note: nearly all actives have a fitted effect of over 40% in size
# Settings: viability, ATP luminescence, 48 h; series mostly up to 45.9 µM
# Method: CD133+ cells were isolated from GBM patient biopsies and cultured as neurospheres. Neurospheres from four patients were used to screen the NCATS pharmaceutical collection (NPC) library of approved drugs and bioactive compounds. […] The neurospheres were incubated with drugs for 48 hours in 1536-well format, then assayed with an ATP content cell viability assay. […] These hits were cherry picked to confirm activity in the four original GBM lines screened plus three other slower growing GMB lines (unable to yield enough cells for a full primary screen). Variable activities of the confirmed primary hits in the different GBM patient lines were observed. The patient line 206 responded to the greatest number of compounds and line 923 responded to the least amount of active compounds.
# Potency is the fitted concentration of half-maximal effect.
SMILES,Potency,"activity, negative = cell killing"
Oc1ccc(Cl)cc1,inactive,–
COc1ccc2c(c1)C13CCCC[C@@H]1C(C2)N(C)CC3 (stereo not given in full),inactive,–
COc1cccc([C@@]2(O)CCCC[C@@H]2CN(C)C)c1,inactive,–
COC(=O)[C@@H](N)CCCN/C(N)=N/[N+](=O)[O-],inactive,–
CN1CC[C@]23c4c5ccc(O)c4O[C@H]2[C@@H](O)CC[C@H]3[C@H]1C5,inactive,–
COC1CC(=C(c2cccs2)c2cccs2)C[N+](C)(C)C1 (stereo not given),inactive,–
CC(C)c1cccc(C(C)C)c1O,inactive,–
COc1ccc2c3c1O[C@H]1[C@H](O)CC[C@H]4[C@@H](C2)N(C)CC[C@@]341,inactive,–
Clc1ccc(C(c2ccc(Cl)cc2)C(Cl)(Cl)Cl)cc1,inactive,–
CN1C(=O)C(O)N=C(c2ccccc2)c2cc(Cl)ccc21 (stereo not given),inactive,–
C[N+]1(CCF)[C@@H]2CC[C@H]1CC(OC(=O)C(O)(c1ccccc1)c1ccccc1)C2 (stereo not given in full),inactive,–
CN1C(=O)NC(=O)C(C)(C2=CCCCC2)C1=O (stereo not given),inactive,–
O=C1CN=C(c2ccccc2)c2cc([N+](=O)[O-])ccc2N1,inactive,–
Cc1nnc2n1-c1ccc(Cl)cc1C(c1ccccc1Cl)=NC2,inactive,–
CC(Cc1ccccc1)NCCn1cnc2c1c(=O)n(C)c(=O)n2C (stereo not given),inactive,–
CCCCCN(C)CCC(O)(P(=O)(O)O)P(=O)(O)O,inactive,–
C[C@]12CCC(=O)C=C1CC[C@@H]1[C@H]3CC[C@](C)(O)[C@@]3(C)CC[C@@H]12,inactive,–
CN(C)CCc1c[nH]c2cccc(OP(=O)(O)O)c12,inactive,–
[N-]=[N+]=CC(=O)OC[C@H](N)C(=O)O,inactive,–
C[C@]12CC[C@@H]3c4ccc(OC(=O)N(CCCl)CCCl)cc4CC[C@H]3[C@@H]1CC[C@@H]2OP(=O)(O)O,10 µM (active),–

SMILES,Potency,"activity, negative = cell killing"
O=C1OC(c2ccc(O)c(S(=O)(=O)O)c2)(c2ccc(O)c(S(=O)(=O)O)c2)c2c(Br)c(Br)c(Br)c(Br)c21,inactive,–
COP(=S)(OC)Oc1ccc(S(=O)(=O)N(C)C)cc1,inactive,–
O=C(N/N=C/c1ccc([N+](=O)[O-])o1)c1cc([N+](=O)[O-])cc([N+](=O)[O-])c1O,inactive,–
NC(=O)c1cc([N+](=O)[O-])cc([N+](=O)[O-])c1,inactive,–
CN1C(=O)CC(=O)N(c2ccccc2)c2cc(Cl)ccc21,inactive,–
CN1C(=O)COc2c(C(=O)NC3CN4CCC3CC4)cc(Cl)cc21 (stereo not given),inactive,–
O=C(O)CCCc1ccc(N(CCCl)CCCl)cc1,inactive,–
CCCCC/C=C\C/C=C\C/C=C\C/C=C\CCCC(=O)NCC(=O)O,–,0.313% [at 4.17 µM]
NCCc1ccc(O)cc1,inactive,–
COc1cc(CC(C)N)cc(OC)c1OC (stereo not given),inactive,–
Nc1nc(N)nc(NC2CC2)n1,inactive,–
CCC1(c2ccccc2)C(=O)N(COC)C(=O)N(COC)C1=O,inactive,–
CNC(C)(C)Cc1ccccc1,inactive,–
CC(C)(C)NCC(O)c1ccccc1Cl (stereo not given),inactive,–
O=P1(N(CCCl)CCCl)NCCCO1 (stereo not given),inactive,–
CCOP(=S)(OCC)Oc1ccc2c(C)c(Cl)c(=O)oc2c1,inactive,–
COc1cc(CCN)cc(OC)c1OC,inactive,–
C[C@]12CCC(=O)C=C1CC[C@@H]1[C@@H]2CC[C@]2(C)C(=O)CC[C@@H]12,inactive,–
CCc1cc2c(s1)-n1c(C)nnc1CN=C2c1ccccc1Cl,inactive,–
CCN(CCO)CCn1c(Cc2ccccc2)nc2c1c(=O)n(C)c(=O)n2C,inactive,–
